In publication PMC5540273 (PLoS ONE, 2017):

How the values were obtained:
Settings in all cases: concentration: 1 μM, replicates: in singlicate; n = 1
HASPIN = system: T1, HASPIN
T1 construct: gene GSG2

HCK = system: HCK
HIPK1 = system: HIPK1
HIPK2 = system: HIPK2
HIPK3 = system: HIPK3
HIPK4 = system: HIPK4
HPK1 = system: HPK1
HUNK = system: HUNK
ICK = system: ICK
IGF1R = system: IGF1R
IKK-alpha = system: T2, IKK-alpha
T2 construct: gene CHUK

IKK-beta = system: T3, IKK-beta
T3 construct: gene IKBKB

IKK-epsilon = system: T4, IKK-epsilon
T4 construct: gene IKBKE

INSRR = system: INSRR
INSR = system: INSR
IRAK1 = system: IRAK1
IRAK3 = system: IRAK3
IRAK4 = system: IRAK4
ITK = system: ITK
[1] = system: JAK1(JH1domain-catalytic)
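Also: KINOMEscan kinase panel screen.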

Compound	%Inh (HASPIN)	%Inh (HCK)	%Inh (HIPK1)	%Inh (HIPK2)	%Inh (HIPK3)	%Inh (HIPK4)	%Inh (HPK1)	%Inh (HUNK)	%Inh (ICK)	%Inh (IGF1R)	%Inh (IKK-alpha)	%Inh (IKK-beta)	%Inh (IKK-epsilon)	%Inh (INSRR)	%Inh (INSR)	%Inh (IRAK1)	%Inh (IRAK3)	%Inh (IRAK4)	%Inh (ITK)	%Inh [1]
Nc1n[nH]c2cnc(-c3ccccc3)cc12 [SB-642124]	68%	0%	64%	78%	88%	7%	58%	0%	26%	0%	55%	64%	13%	100%	0%	49%	3%	32%	13%	37%
COc1ccc(Nc2nccc(NCCNC(=O)c3cc4ccccc4s3)n2)cc1 [GSK1379896]	0%	15%	0%	0%	22%	0%	44%	13%	0%	0%	0%	0%	0%	0%	0%	0%	0%	0%	8%	5%
Fc1ccc(-c2ncn(C3CCNCC3)c2-c2ccnc(Oc3ccc(-c4ccccc4)cc3)n2)cc1 [SB-245391]	24%	31%	5%	0%	31%	27%	29%	38%	25%	48%	32%	32%	0%	37%	22%	11%	0%	0%	0%	10%
Cl.Cl.NCC(NC(=O)c1cc(-c2ccccc2)c(-c2ccnc3[nH]ccc23)s1)c1ccccc1 (centres unmarked) [GSK1321561]	90.3%	0%	18%	28%	47%	50%	68%	11%	3%	0%	1%	3%	0%	0%	12%	40%	15%	0%	11%	29%
Cc1ccc(F)c(C(=O)Nc2cccc(-c3nn4ccccc4c3-c3ccnc(Nc4cccc(F)c4)n3)c2)c1F [GSK361061]	1%	94.4%	0%	0%	14%	57%	21%	11%	0%	41%	0%	0%	22%	26%	25%	0%	17%	3%	43%	9%
O=C(NC1CCN(c2ccnc(Nc3ccc(F)cc3)n2)C1)c1cc2ccccc2s1 (centres unmarked) [GSK1379716]	12%	0%	0%	0%	8%	0%	54%	10%	0%	13%	21%	0%	15%	0%	70%	32%	11%	17%	21%	29%
CC(C)c1nc(-c2cccc(NS(=O)(=O)c3c(F)cccc3F)c2F)c(-c2ccnc(Nc3ccc(N4CCOCC4)nc3)n2)s1 [GSK2008607]	0%	99.5%	91.1%	92.3%	94.5%	94.7%	88%	0%	77%	8%	0%	4%	85%	4%	4%	17%	16%	10%	97.4%	1%
Cc1cccc(NC(=O)Nc2ccc(Oc3ncnc4ccn(C)c34)cc2)c1	0%	25%	24%	0%	0%	52%	31%	4%	0%	0%	27%	8%	0%	0%	0%	0%	0%	0%	0%	0%
CCn1c(-c2nonc2N)nc2c(C#CC(C)(C)O)nc(OC[C@H](N)c3ccccc3)cc21 [GSK943949]	22%	0%	21%	0%	14%	0%	30%	3%	0%	0%	0%	0%	13%	0%	0%	0%	0%	8%	0%	19%
O=c1[nH]cc(-c2ccc(N3CCOCC3)cc2)c2sc(-c3cn[nH]c3)cc12 [GSK2276055]	79%	0%	97.3%	97.5%	99%	47%	26%	11%	31%	0%	0%	11%	34%	0%	24%	0%	0%	9%	0%	24%
